For 38 compounds, growth results are on record in PubChem BioAssay (NCI).

About 83,000 compounds went through this panel and 20% of them were active in at least one assay; those are over-represented in the sample as a whole.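 Activity criterion: percent growth below 10, measured after cells in 96-well plates were exposed to a single compound concentration for 48 hours.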 Values without a mark were called inactive. Calls of active or inactive are those of the source.

The subject of one assay is NCI-H23 lung. Kind of assay: NCI-60 one-dose screen, 48 h (100 = growth as untreated, 0 = no growth, -100 = all killed). The settings on record: 10 µM unless noted.
In the case of `CCN(CC)c1ccc2c(c1)OS(=O)(=O)N=C2`, the growth was 95.6%.
Same read-out and setting: under `NC(=O)c1cccc(-n2ccc3cc(NC(=O)Nc4ccc(Cl)c(Cl)c4)ccc32)n1` stands 92.9%; under `COc1ccc(C2=NOC(CC(=O)N(CCO)CCO)C2)cc1OC1CCCC1` (stereo unspecified), 99.9%.

The subject of the next assay is NCI-H322M lung. The assay is described as above. The settings on record: 10 µM unless noted.
With `COc1ccc(/C=C/C(=O)N2CCC(O)CC2)cc1OC1CCCC1`, the growth was 108%.
On to `CCCCOC(=O)C1OC(Oc2ccc3c(C)cc(=O)oc3c2)[C@@H](OC(C)=O)C(OC(C)=O)C1OC(C)=O` (stereo partly specified), for which the growth is 104%.
Regarding `CC(=O)OC[C@H](O)[C@@]1(O)CC[C@H]2[C@@H]3CCC4=CC(=O)CC[C@]4(C)[C@H]3[C@@H](O)C[C@@]21C`, the growth is 112%.
For `CCOC(=O)c1[nH]c2cc(Cl)ccc2c1[C@@H](C(=O)NC(C)(C)C)N(CC)C(=O)CCCCC#Cc1cccc2c1CN(C1CCC(=O)NC1=O)C2=O` (stereo partly specified), the growth was 13.5%.
Same read-out and setting: under `O=c1oc2ccccc2cc1-c1csc(N=Nc2c(O)[nH]c3ccc(Cl)cc23)n1` stands 105%.
The same measure, in the same setting: under `CCN1CCN(c2nc3ccccc3c3c(=O)c4cc(F)ccc4sc23)CC1` stands 81.2%; under `COc1cc2oc(-c3ccc(O)cc3)cc(=O)c2c(O)c1I`, 108%.
Turning to `COc1ccc(NS(=O)(=O)c2ccc(-c3cnc(C4CC4)o3)cc2)cc1`, the growth was 91.8%.
As to `O=C(N/N=C(\CS(=O)(=O)c1ccccc1)c1cc2cc(Br)ccc2oc1=O)c1ccccc1`, the growth is 104%.
On to `C[C@]1(CO)C[C@@H](O)C[C@]2(C)[C@@H]1CC[C@@]13C[C@@H]4[C@@H](C[C@H]12)[C@]4(C)C3`, for which the growth was 103%.
Same read-out and setting: under `O=C(NC1CC1)c1cc2n(n1)CC(c1ccccc1)N2` (stereo unspecified) stands 99%.
On to `Cc1cccc2c(=O)c3c(sc12)c(NCCNCCO)nc1ccccc13`, for which the growth was 37.7%.
As for `COC(=O)[C@@]12CC[C@@H](C)[C@]3(C[C@@H](c4ccoc4)OC3=O)[C@H]1CC[C@@H]1O[C@@]12C`, the growth is 104%.
For `O=C1c2c(c3c4cc(Br)ccc4[nH]c3c3ccc4ccccc4c23)C(=O)N1O`, the growth was 96.9%.
Turning to `NS(=O)(=O)c1ccc(C(=O)N/N=C(\CS(=O)(=O)c2ccccc2)c2cc3cc(Br)ccc3o2)cc1`, the growth was 103%.
Regarding `O=c1oc2ccccc2cc1-c1csc(N=Nc2c(O)[nH]c3ccc(Br)cc23)n1`, the growth was 102%.
On to `O=C(N/N=C/c1ccc(OC(F)F)c(OC2CCCC2)c1)c1cnn2c1NC(c1ccccc1)C2` (stereo unspecified), for which the growth is 92.6%.
Same read-out and setting: under `COc1ccc(/C=N/NC(=O)c2cnn3c2NC(c2ccccc2)C3)cc1OC1CCCC1` (stereo unspecified) stands 101%; under `CCCCCCCC/C=C\CCCCCCCCOc1cccc(CC(=O)NCC[N+]2(C)CCOCC2)c1`, 101%.
For the compound `COC(=O)c1c2c(c(C)[n+]([O-])c1C)C(=O)C(NCc1ccc(O)cc1)=CC2=O`, the growth is 0.623% (active).
For `COc1c(O)c2c3c(c1OC)-c1ccccc1CC3N(S(=O)(=O)c1ccc(C)cc1)CC2` (stereo unspecified), the growth is 53%.
On to `COc1cc(/C=N/NC(=O)c2cnn3c2NC(c2ccccc2)C3)ccc1OC1CCCC1` (stereo unspecified), for which the growth is 32.9%.
Turning to `CCOC(=O)c1cnn(CC(O)c2ccc(F)cc2)c1NC(=O)Nc1ccccc1F` (stereo unspecified), the growth was 103%.
Consider `CCCN1CCN(c2ccc3nc(-c4ccc5nc(-c6ccc(C(F)(F)F)cc6)[nH]c5c4)[nH]c3c2)CC1`, for which the growth is -95.7% (active).
For the compound `CCCCCCCC/C=C\CCCCCCCCOc1cccc(CC(=O)NCC[N+](C)(C)C)c1`, the growth is 102%.
For the compound `NC(=S)N/N=C1\c2ccccc2-c2c(F)c(F)c(F)c(F)c21`, the growth was 93.5%.
Consider `COc1cc(/C=C/C(=O)CC(=O)/C=C/c2cc(Br)c(OC)c(OC)c2)cc(Br)c1OC`, for which the growth is 97.6%.
Turning to `COc1cccc2c(=O)c3c(sc12)c(NCCN(C)C)nc1ccccc13`, the growth is 26.2%.
The same measure, in the same setting: under `Cc1cccc2c(=O)c3c(sc12)c(NCCCN)nc1ccccc13` stands 43.2%; under `O=C(c1ccc2ncc(-c3nc(NC4CC4)ncc3F)n2c1)N1CCOCC1`, 15.4%; under `O=S(=O)(Nc1ccccc1Cl)c1ccc(-c2cnc(C3CC3)o2)cc1`, 42.3%.
As to `O=c1oc2ccccc2cc1-c1csc(N/N=C/c2cc3ccccc3nc2Cl)n1`, the growth is 103%.
Consider `CCCCCCCC/C=C\CCCCCCCCOc1cccc(CC(=O)NCC[N+]2(C)CCCC2)c1`, for which the growth is 99.5%.
Take `CCC(C)Oc1cc(/C=N/NC(=O)c2cnn3c2NC(c2ccccc2)C3)ccc1OC` (stereo unspecified): the growth was 45%.
As for `Cl.Fc1c[c-]c(-c2ccccn2)c(F)c1.[Pt].c1ccc([PH+](CC[PH+](c2ccccc2)c2ccccc2)c2ccccc2)cc1`, the growth was -98.8% (active).
Same read-out and setting: the figure for `CCN(CC)c1ccc2c(c1)OS(=O)(=O)N=C2` is 107%; for `NC(=O)c1cccc(-n2ccc3cc(NC(=O)Nc4ccc(Cl)c(Cl)c4)ccc32)n1` it is 96.7%.
For the compound `COc1ccc(C2=NOC(CC(=O)N(CCO)CCO)C2)cc1OC1CCCC1` (stereo unspecified), the growth was 107%.
